Compounds without any hit were thinned out: in the full panel of roughly 83,000, 20% have a hit.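 Cell lines were cultured in 96-well plates, exposed to a single compound concentration, and assessed for percent growth 48 hours later.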 Activity calls are given as the source filed them. The calls were made as follows: active = growth percent below 10; inactive = the rest.
Tested on: HL-60(TB) leukemia
Experiment: NCI-60 one-dose screen, 48 h (100 = growth as untreated, 0 = no growth, -100 = all killed)
Conditions: 10 µM unless noted

SMILES | growth
CC1CN(C2CCCCC2)C(=S)N(c2ccccc2)C1=O (centres undefined) | 85% (inactive)
CCn1c(=O)c(C(=O)NCCCO)c(O)c2ccccc21 | 90.5% (inactive)
O=c1cc(CSc2nnc(-c3ccc(F)cc3)o2)c2ccc3ccccc3c2o1 | 99.9% (inactive)
C#CC[C@@H]1C[C@]2(C)[C@H]3CC[C@@H]4[C@H]5C(C(=C)C)CC[C@]5(C(=O)NCCN(CCN)CCN)CC[C@@]4(C)[C@]3(C)CC[C@H]2C(C)(C)[C@H]1OC(C)=O (some centres undefined) | 41.5% (inactive)
O=C(Cn1c2ccccc2c2ccncc21)N/N=C/c1cc(O)c(O)c(O)c1 | 85.1% (inactive)
CN1c2ccccc2C(C)(C)C12C=Cc1cc(O)ccc1O2 (centres undefined) | -30.1% (active)
N/C(=N\C(N)=N\c1nc2ccccc2s1)c1cnccn1 | 0.412% (active)
CCCCC(CC#N)(CCC)CCC | 104% (inactive)
COc1ccc(NC(=O)Nc2ccc(-c3cccnc3)cc2N2CCC(CO)CC2)cc1 | 88.6% (inactive)
O=C(c1ccccc1)C1OC1C(=O)c1ccccc1 (centres undefined) | 22.8% (inactive)
O=c1c2c3c(sc2nc(N/N=C/c2cn(-c4ccccc4)nc2-c2ccc(Cl)cc2)n1Cc1ccccc1)CCCC3 | -32.4% (active)
COc1cc(CO)cc2cc3ccccc3nc12 | 101% (inactive)
COC(=O)C1=C(C(=O)OC)C23C=C(C)C1C2=C(C)C1(CC1)[C@@](C)(O)C3=O (some centres undefined) | 25.6% (inactive)
O=C(Nc1ccc(NS(=O)(=O)c2ccc(F)cc2)cc1)C12CC3CC(CC(C3)C1)C2 | 96.1% (inactive)
CC(=O)Oc1ccccc1C(=O)N(Cc1ccc2c(Cl)cc(Cl)c(O)c2n1)c1ccccc1 | 46.7% (inactive)
COc1ccc(C2=Nc3c(N)ncnc3NC(c3ccc4c(c3)OCO4)C2)cc1 (centres undefined) | 124% (inactive)
COc1cc(/C=C2\C=C(c3ccc(F)cc3)N(Cc3ccccc3)C2=O)cc(OC)c1OC | 75.9% (inactive)
COc1cc(NS(=O)(=O)c2ccc(-c3cnc(C4CC4)o3)cc2)ccc1F | 1.92% (active)
CN1CC(c2ccc(Br)cc2)C(C(=O)c2ccc(Br)cc2)C12C(=O)Nc1ccccc12 (centres undefined) | 98.4% (inactive)
Nc1ncc(-c2ccc3ncnc(Nc4cccc(Cl)c4)c3c2)cn1 | 58.1% (inactive)
COc1ccc(C2=CN3CC=CCC3CC2=O)cc1 (centres undefined) | 110% (inactive)
CCCCNCC(=O)Nc1ccc(C(=O)OCC)cc1 | 86.9% (inactive)
CC1(C)CC[C@]23CC[C@]4(C)[C@H](CC[C@@H]5[C@@]6(C)CCCNC(C)(C)[C@@H]6CC[C@]54C)[C@H]2[C@H]1OC3 | -65.5% (active)
CCOC(=O)C(Cc1ccccc1)n1c(O)c(C=Nc2ccc(C(=O)OCCN(CC)CC)cc2)sc1=O (centres undefined) | 97.8% (inactive)
